This experiment concerns the target T1, Methionyl-tRNA synthetase, putative (Leishmania donovani (strain BPK282A1)) (UniProt E9BF75).
T1 sequence (whole entry): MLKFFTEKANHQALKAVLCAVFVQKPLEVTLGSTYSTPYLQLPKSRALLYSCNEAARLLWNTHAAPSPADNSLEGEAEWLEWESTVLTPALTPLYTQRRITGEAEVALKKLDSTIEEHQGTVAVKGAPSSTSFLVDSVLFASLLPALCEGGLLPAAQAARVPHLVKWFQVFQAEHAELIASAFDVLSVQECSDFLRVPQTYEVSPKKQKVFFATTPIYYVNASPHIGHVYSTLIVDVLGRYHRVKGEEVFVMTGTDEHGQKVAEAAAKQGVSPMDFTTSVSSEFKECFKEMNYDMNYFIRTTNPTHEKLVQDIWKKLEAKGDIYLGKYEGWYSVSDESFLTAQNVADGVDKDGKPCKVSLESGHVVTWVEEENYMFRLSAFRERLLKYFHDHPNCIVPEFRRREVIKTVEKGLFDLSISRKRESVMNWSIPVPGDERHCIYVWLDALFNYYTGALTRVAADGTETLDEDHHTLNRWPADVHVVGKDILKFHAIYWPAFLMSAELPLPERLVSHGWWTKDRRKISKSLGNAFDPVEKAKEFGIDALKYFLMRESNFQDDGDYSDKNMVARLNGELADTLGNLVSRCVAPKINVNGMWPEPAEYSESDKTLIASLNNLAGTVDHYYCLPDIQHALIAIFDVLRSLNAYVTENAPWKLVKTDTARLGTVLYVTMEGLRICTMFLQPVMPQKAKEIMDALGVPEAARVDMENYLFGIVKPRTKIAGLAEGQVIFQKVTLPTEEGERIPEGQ
Briefly: Leishmania donovani Methionine tRNA synthetase (LdMetRS):v7. Dose response assay. The class given is functional. More on the design: conc 80 nM, time 150 minutes.

Some results are limits rather than exact numbers.

Under “BOTTOM 0.294483603, HILLSLOPE 0.87168646, MAX_EFFECT 90.28037383, TOP 97.37088088”, `CN(CCO)c1ccnc(Nc2ccc(F)c(F)c2)n1` registered a PXC50 of 5.27.

In turn, `C[C@@H](CO)Nc1nc(Nc2ccc(F)c(F)c2)nc2c1cnn2C` yielded a PXC50 (BOTTOM 0.900407202, HILLSLOPE 1.012545194, MAX_EFFECT 78.11320755, TOP 96.15766895) of 4.67. Consider `Cn1ncc2c(NCCO)nc(Nc3cccc(Cl)c3)nc21`, for which the PXC50 (BOTTOM 2.482705833, HILLSLOPE 1.074607965, MAX_EFFECT 81.43133462, TOP 87.71460066) worked out at 5.07. The compound `Cn1ncc2c(NCCO)nc(Nc3cccc(F)c3)nc21` registered a PXC50 (BOTTOM 8.925751042, HILLSLOPE 1.252459196, MAX_EFFECT 66.66666667, TOP 81.92338456) of 4.47. For the setting “BOTTOM -1.539697056, HILLSLOPE 1.029999783, MAX_EFFECT 60.61185468, TOP 100.0”, `Clc1cc(Cl)cc(NCc2ncc[nH]2)c1` had a PXC50 of 2.93. In the case of `CN(CCO)c1ccnc(Nc2cccc(C(F)(F)F)c2)n1`, the PXC50 (BOTTOM -8.924411722, HILLSLOPE 0.906080231, MAX_EFFECT 87.09055877, TOP 92.74987259) was 5.38. Take `c1ccc(-c2nc(-n3cnnc3)c3ccccc3n2)cc1`: the PXC50 (MAX_EFFECT 0.740740741) is less than 4. For `CCn1c(NC(=O)Nc2ccccc2OC)nc2ccccc21`, the PXC50 (MAX_EFFECT 1.111111111) is less than 4. `NS(=O)(=O)c1cccnc1Nc1cccc(F)c1` yielded a PXC50 (MAX_EFFECT 1.518026565) of less than 4.

With `C[C@@H](CO)Nc1nccc(Nc2ccc(F)c(F)c2)n1`, for the setting “MAX_EFFECT 2.697495183”, the PXC50 is less than 4.

Take `COc1ccccc1NC(=O)Nc1cccc(O)c1`: where the note is “MAX_EFFECT 2.803738318”, the PXC50 was less than 4. Turning to `C[C@H](CO)Nc1nccc(Cl)n1`, the PXC50 (MAX_EFFECT 4.672897196) was less than 4.

`CN(CCO)c1nccc(Cl)n1` had a PXC50 (MAX_EFFECT 5.046728972) of less than 4.

In the case of `NS(=O)(=O)c1cccnc1Nc1ccc(O)cc1`, the PXC50 (MAX_EFFECT 5.185185185) is less than 4. In turn, `Cn1c(NC(=O)Nc2ccccc2Cl)nc2ccccc21` had a PXC50 (MAX_EFFECT 5.925925926) of less than 4. The compound `COc1ccncc1NC(=O)N1CCOc2ccccc21` showed a PXC50 (MAX_EFFECT 6.037735849) of less than 4.

Compound `C[C@@H](CO)Nc1nccc(Cl)n1` displayed a PXC50 (MAX_EFFECT 6.91588785) of less than 4.

In the case of `Cn1ncc2c(NCCO)nc(NCC3CCCO3)nc21` (configuration not stated), the PXC50 (MAX_EFFECT 7.969639469) was less than 4.

`CN(CCO)c1nc(NCCO)c2cnn(C)c2n1` came in with a PXC50 (MAX_EFFECT 9.248554913) of less than 4. Compound `Clc1cc(Cl)cc(NCCc2ccccc2)c1` showed a PXC50 (MAX_EFFECT 9.751434034) of less than 2.7. Turning to `CN(C)c1nc(NCCO)c2cnn(C)c2n1`, the PXC50 (MAX_EFFECT 10.24667932) was less than 4. Compound `Cc1cc(Nc2ncccc2S(N)(=O)=O)cc(C(F)(F)F)c1` yielded a PXC50 (MAX_EFFECT 10.97804391) of less than 4. Consider `Cn1ncc2c(NCCO)nc(NCCc3ccccc3)nc21`, for which the PXC50 (MAX_EFFECT 11.85185185) is less than 4.

`OCCCNc1nccc(Nc2ccc(F)c(F)c2)n1` returned a PXC50 (MAX_EFFECT 15.09433962) of less than 4. `Cn1ncc2c(NCCO)nc(NC3CCOCC3)nc21` had a PXC50 (MAX_EFFECT 17.34104046) of less than 4. For `Clc1cc(Cl)cc(CNCC2CCOCC2)c1`, the PXC50 (MAX_EFFECT 17.78202677) was less than 2.7. The compound `CN1CCn2cc/c(=N\c3ccc(F)c(F)c3)nc21` showed a PXC50 (MAX_EFFECT 18.13084112) of less than 4. As for `Cc1cnn(C)c1CNCc1cc(Cl)cc(Cl)c1`, the PXC50 (MAX_EFFECT 20.07648184) was less than 2.7. In the case of `COc1ccccc1NC(=O)NC1CCCCC1`, the PXC50 (MAX_EFFECT 21.47001934) was less than 4. Where the note is “MAX_EFFECT 26.58959538”, `C[C@H](CO)Nc1ccnc(Nc2cccc(F)c2)n1` gave a PXC50 of less than 4. In the case of `Clc1cc(Cl)cc(NCc2ccc3[nH]ncc3c2)c1`, where the note is “MAX_EFFECT 28.48948375”, the PXC50 is less than 2.7. In turn, `Clc1cc(Cl)cc(CNCc2ccncc2)c1` yielded a PXC50 (MAX_EFFECT 36.1376673) of less than 2.7. For the compound `CC(NCc1cc(Cl)cc(Cl)c1)C1CCCN(C(=O)OC(C)(C)C)C1` (configuration not stated), the PXC50 (MAX_EFFECT 36.52007648) was less than 2.7. For the setting “MAX_EFFECT 36.99421965”, `Cn1ncc2c(NCCO)nc(NCCn3cccn3)nc21` came in with a PXC50 of less than 4. Under “MAX_EFFECT 38.88888889”, `CCNc1nc(C#N)nc(Nc2ccccc2)n1` showed a PXC50 of less than 4.

As for `C[C@@H](CO)Nc1ccnc(Nc2ccc(F)c(F)c2)n1`, the PXC50 (MAX_EFFECT 40.46242775) was less than 4.

Where the note is “BOTTOM 1.106249154, HILLSLOPE 1.041028332, MAX_EFFECT 65.20076482, TOP 65.36183651”, `Clc1cc(Cl)cc(CNCc2ccc3[nH]ncc3c2)c1` returned a PXC50 of 3.99.

In the case of `OCCNc1ccnc(Nc2ccc(F)c(F)c2)n1`, the PXC50 (BOTTOM 2.684604701, HILLSLOPE 0.866541634, MAX_EFFECT 62.24299065, TOP 102.5858947) was determined as 4.2. For `Cn1ncc2c(NCCO)nc(Nc3ccc(F)cc3)nc21`, under “BOTTOM 3.895127381, HILLSLOPE 1.044427324, MAX_EFFECT 67.40740741, TOP 80.2965153”, the PXC50 stood at 4.65. As to `Cn1ncc2c(NC3CCC3)nc(Nc3ccc(F)c(F)c3)nc21`, the PXC50 (BOTTOM 4.327233824, HILLSLOPE 1.310483513, MAX_EFFECT 62.26415094, TOP 64.55009742) was found to be 5.13. `Cn1ncc2c(NC3CCCC(O)C3)nc(Nc3ccc(F)c(F)c3)nc21` (configuration not stated) yielded a PXC50 (BOTTOM 4.828241924, HILLSLOPE 1.003842691, MAX_EFFECT 77.73584906, TOP 90.35664451) of 4.76.

In the case of `Clc1cc(Cl)cc(CNCc2ccc3[nH]ccc3c2)c1`, the PXC50 (BOTTOM 7.303470977, HILLSLOPE 1.421171765, MAX_EFFECT 85.85086042, TOP 90.87319761) was 4.04. For the compound `Clc1cc(Cl)cc(NCc2ccncc2)c1`, for the setting “BOTTOM -1.202484297, HILLSLOPE 0.574759938, MAX_EFFECT 66.34799235, TOP 100.0”, the PXC50 was 3.3. As for `C[C@H](CO)Nc1ccnc(Nc2ccc(F)c(F)c2)n1`, for the setting “BOTTOM -1.459719323, HILLSLOPE 0.865053746, MAX_EFFECT 69.36416185, TOP 100.0”, the PXC50 stood at 4.44. For the compound `Clc1cc(Cl)cc(NCc2cccnc2)c1`, the PXC50 (BOTTOM -6.720584862, HILLSLOPE 0.561777258, MAX_EFFECT 60.61185468, TOP 100.0) was found to be 3.18. As for `Cn1cc(C(=O)N2CCc3ccccc32)c2ccccc21`, the PXC50 (MAX_EFFECT 1.851851852) is less than 4. Turning to `Cn1ncc2c(NC3COC3)nc(Nc3ccc(F)c(F)c3)nc21`, where the note is “MAX_EFFECT 2.264150943”, the PXC50 is less than 4. For `CN(C)CCNc1nc(NCCO)c2cnn(C)c2n1`, the PXC50 (MAX_EFFECT 2.277039848) was less than 4.

In the case of `COC(=O)c1ccc(OC)c(NC(=O)N2CCOc3ccccc32)c1`, the PXC50 (MAX_EFFECT 3.018867925) was less than 4. On to `C[C@@H](CO)Nc1ccnc(Cl)n1`, for which the PXC50 (MAX_EFFECT 3.177570093) was less than 4. As for `COc1cc(NC(=O)c2cccc3cccnc23)c(OC)cc1Cl`, the PXC50 (MAX_EFFECT 3.703703704) was less than 4. For the setting “MAX_EFFECT 3.795066414”, `Cn1ncc2c(NCCO)nc(NCCO)nc21` yielded a PXC50 of less than 4. `Cn1ncc2c(NCCO)nc(NCc3ccccc3)nc21` gave a PXC50 (MAX_EFFECT 4.528301887) of less than 4. Where the note is “MAX_EFFECT 4.905660377”, `COc1ccccc1NC(=O)Nc1cnccc1OC` registered a PXC50 of less than 4. For `C[C@H](CO)Nc1nccc(Nc2ccc(F)c(F)c2)n1`, under “MAX_EFFECT 6.165703276”, the PXC50 is less than 4. Take `COc1ccccc1NC(=O)Nc1ccn(C)n1`: the PXC50 (MAX_EFFECT 6.168224299) was less than 4. For the setting “MAX_EFFECT 6.666666667”, `N#Cc1c(N)nc(-c2ccccc2)nc1C(F)(F)F` gave a PXC50 of less than 4. On to `COC(=O)c1ccc(OC)c(NC(=O)N2CCCc3ccccc32)c1`, for which the PXC50 (MAX_EFFECT 6.79245283) is less than 4.

With `NS(=O)(=O)c1cccnc1NC1CCCC1`, for the setting “MAX_EFFECT 6.986027944”, the PXC50 is less than 4. Under “MAX_EFFECT 7.407407407”, `NS(=O)(=O)c1cccnc1Nc1cc(O)ccn1` gave a PXC50 of less than 4. Compound `NS(=O)(=O)c1cccnc1Nc1cncnc1` gave a PXC50 (MAX_EFFECT 8.518518519) of less than 4. For the compound `CN1CCC(CNCc2cc(Cl)cc(Cl)c2)CC1`, the PXC50 (MAX_EFFECT 8.986615679) was less than 2.7.

For the origin of these results see ChEMBL document CHEMBL3988442, “University of Dundee, Small-Polar-MMV Screening Library” (2021).
